Assay results published in PubChem BioAssay.
Activity calls are given as the source filed them. Unless noted, no rule for the calls is given here.

Tested on: not listed separately
Experiment: compounds altering circadian rhythm period length – cell-based, LOPAC library, luminescence reporter (AID 2774);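 also: values are relative to mean of DMSO wells on each plate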
Conditions: circadian reporter cells, at 7 µM, actives lie on both sides

| Compound | period change |
| --- | --- |
| CC1OC1P(=O)(O)O (centres undefined) | -0.1 h (inactive) |
| CC(N)C(=O)OC(C)(C)Cc1ccc(Cl)cc1 (centres undefined) | -0.005 h (inactive) |
| CCn1cc(C(=O)O)c(=O)c2ccc(C)nc21 | -0.11 h (inactive) |

Tested on: Hepatitis C virus NS3 helicase
Experiment: blockers of NS3h binding to ssDNA – biochemical, fluorescence polarization, LOPAC1280 library, primary screen (AID 687035; in the data active = inhibition above about 37%)
Conditions: Purified HCV NS3 helicase, Cy5-dT15 ssDNA binding fluorescence polarization; hits give high values; concentration not given here

| Compound | inhibition |
| --- | --- |
| CC1OC1P(=O)(O)O (centres undefined) | -2% (inactive) |
| CC(N)C(=O)OC(C)(C)Cc1ccc(Cl)cc1 (centres undefined) | -4% (inactive) |
| CCn1cc(C(=O)O)c(=O)c2ccc(C)nc21 | -5% (inactive) |

Tested on: not listed separately
Experiment: compounds altering Cy5-DNA-NS3h complex signal – biochemical, LOPAC1280, artefact control for HCV NS3 helicase inhibitor project (AID 687037)
Conditions: Cy5-DNA-NS3h complex fluorescence interference counterscreen

| Compound | fluorescence ratio (interference) |
| --- | --- |
| CC1OC1P(=O)(O)O (centres undefined) | 1 (inactive) |
| CC(N)C(=O)OC(C)(C)Cc1ccc(Cl)cc1 (centres undefined) | 1 (inactive) |
| CCn1cc(C(=O)O)c(=O)c2ccc(C)nc21 | 1 (inactive) |

Tested on: Aerobactin synthetase IucA (Klebsiella pneumoniae hvKP1)
Experiment: IucA enzyme inhibition, primary screen, biochemical, Spectrum library (AID 1346200);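 also: 100% = wells without compound and 0% = wells lacking enzyme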
Conditions: malachite green pyrophosphate, A620, at 8 µM, hits give low values

| Compound | activity remaining |
| --- | --- |
| NC(=O)c1ncn([C@@H]2O[C@H](CO)[C@@H](O)[C@H]2O)n1 | 120% (inactive) |
| CC1OC1P(=O)(O)O (centres undefined) | 94.8% (inactive) |
| CC(C(=O)O)c1cccc(C(=O)c2ccccc2)c1 (centres undefined) | 106% (inactive) |
| N[C@@H](CC(=O)N1CCn2c(nnc2C(F)(F)F)C1)Cc1cc(F)c(F)cc1F | 110% (inactive) |
| CC[N+](CC)(CC)CCOc1cccc(OCC[N+](CC)(CC)CC)c1OCC[N+](CC)(CC)CC | 96.2% (inactive) |
| C[N+]1(C)C2CC(OC(=O)[C@@H](CO)c3ccccc3)CC1C1OC12 (some centres undefined) | 102% (inactive) |
| CC(CN1c2ccccc2Sc2ccccc21)N(C)C (centres undefined) | 78.1% (inactive) |
| NCCCCC(=O)O | 107% (inactive) |
| CC(=O)OC(C)C[N+](C)(C)C (centres undefined) | 80.8% (inactive) |
| COc1cc([C@@H]2c3cc4c(cc3[C@H](O)[C@H]3COC(=O)[C@H]23)OCO4)cc(OC)c1OC | 102% (inactive) |
